DT40 TDP1 CPT = qHTS for Inhibitors of human tyrosyl-DNA phosphodiesterase 1 (TDP1): qHTS in cells in presence of CPT; chicken DT40 Tdp1-/-;hTDP1 cells + 20 nM CPT, ATP luminescence, 48 h; Potency, µM (series often up to 46.2 µM), for the others: at the top dose activity change, negative = growth inhibition, actives largely listed as inhibitors; 420,000 compounds, 12% hits; AID 686979, 2013; also: nearly all actives have a fitted effect of over 55% in size
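Chicken DT40 Tdp1-/- cells complemented with human TDP1, 400 cells/well, exposed to compounds plus 20 nM camptothecin for at least 48 h at 37 C; viability read as ATP content by CellTiter-Glo luminescence.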
KB-V1 cytotox = qHTS assay for MDR1-selective chemotherapeutics: Primary screen using the drug-selected MDR subline cells KB-V1. KB-V1 MDR cells viability, CellTiter-Glo, 72 h. 400,000 compounds, 3.4% hits. Potency, µM (highest dose often 46.1 µM), usual class: cytotoxic. AID 1347076, 2019; also: nearly all actives have a fitted effect of over 60% in size
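Compound-treated KB-V1 multidrug-resistant cells, 72 h, 37 degrees C; viability by CellTiter-Glo. Fitted qHTS curves give the values.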
KB-3-1 tox = qHTS assay for MDR1-selective chemotherapeutics: Primary screen using the parental adenocarcinoma cell KB-3-1; KB-3-1 viability, CellTiter-Glo ATP luminescence, 72 h; Potency, µM (series often up to 46.1 µM), hits mostly cytotoxic; 400,000 compounds, 1.4% hits; AID 1347075, 2019; also: nearly all actives have a fitted effect of over 60% in size
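72 h, 37 °C compound treatment of KB-3-1 parental cells; CellTiter-Glo added, 10 min, luminescence read. Data corrected against DMSO-only plates and normalized before curve fitting.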
HT1080 IDH1KD tx = qHTS for induction of synthetic lethality in tumor cells producing 2HG: qHTS for the HT-1080-IDH1KD cell line | HT-1080 IDH1 knockdown viability, ATP luminescence, 48 h | Potency, µM (series often up to 46.1 µM), inactives show top-dose activity, negative = toxicity, usual class: cytotoxic | 360,000 compounds, 2% hits;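 also: 0% = DMSO wells and -100% = cell-free medium wells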
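HT-1080-IDH1KD cells (IDH1 knocked down), 750/well in RPMI with 5% FBS, treated with compound 48 h at 37 degrees C. Viability by CellTiter-Glo luminescence, normalised to DMSO and no-cell wells; concentration-response curves classed.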
HT1080-NT tox = qHTS for induction of synthetic lethality in tumor cells producing 2HG: qHTS for the HT-1080-NT fibrosarcoma cell line; AID 686970, 2013; 360,000 compounds, 1.6% hits; Potency, µM (titrated, usually from 46.1 µM), for inactives: at the highest dose activity, negative = less viability, usual class: cytotoxic; HT-1080-NT fibrosarcoma viability, CellTiter-Glo ATP luminescence, 48 h;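 also: NT is the 2HG producing partner of a matched IDH1 knockdown line; 0% = DMSO-treated cells and -100% = media-only wells without cells; nearly all actives have a fitted effect of over 55% in size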
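Toxicity toward the 2HG-producing NT line was scored as %Activity, normalised to DMSO and no-cell wells, from CellTiter-Glo luminescence after 48 hours' treatment.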
TDP1 cell noCPT = qHTS for Inhibitors of human tyrosyl-DNA phosphodiesterase 1 (TDP1): qHTS in cells in absence of CPT; Potency, µM (top dose mostly 46.2 µM), without a hit: at the top dose activity change, negative = growth inhibition, usual class: inhibitors; DT40 Tdp1-/- hTDP1 cells, no CPT, ATP luminescence, 48 h; 420,000 compounds, 15% hits; also: nearly all actives have a fitted effect of over 55% in size
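A cellular qHTS used chicken DT40 cells lacking endogenous Tdp1 but carrying stably transfected human TDP1. Compounds were applied without camptothecin, and cell growth kinetics were judged by ATP-dependent luminescence after ≥48 hr.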
* hit, by the source's call; i = inactive; u = inconclusive; x = no result given. Sampled rows, rich in hits. Any-hit rate of the full collection: about 19%. Calls follow the shape of the dose curve; as a rule, active = well fitted curve in the direction sought with a large enough effect; inconclusive = small, poorly fitted or top-dose-only effect, or another doubt; inactive = no such curve, though single readings can be large; an effect the other way counts as inactive or inconclusive. Unless noted, % is scaled to controls: 0 for no effect and ±100 for the full control effect; potency is read from the fitted curve at half-maximal effect.

SMILES	DT40 TDP1 CPT	KB-V1 cytotox	KB-3-1 tox	HT1080 IDH1KD tx	HT1080-NT tox	TDP1 cell noCPT
Cc1nc2c(C)cccn2c(=O)c1NC(=O)c1cccc2ccccc12	-18%	i	i	3%	5%	-17%
COc1ccc(Br)cc1/C=N/NC(=O)c1cc(OC)c(OC)c(OC)c1	u	i	i	16µM*	u	u
CC(C)C(=O)Nc1ccc(C(=O)N/N=C/c2cc(Br)cc(Br)c2O)cc1	7.3µM*	u	u	u	u	13µM*
CCc1nc2c(OCCC3CCCCC3)cccn2c1N(C)C(=O)CC(C)C	21µM*	u	u	u	u	10µM*
CCN(CC)CCC(c1ccc(N(C)C)cc1)c1c(OC)cc(OC)c2ccc(=O)oc12 (configuration not stated)	10µM*	i	i	-9%	-2%	13µM*
CCn1c(=NC(=O)c2ccc(N3C(=O)CCC3=O)cc2)sc2c(OC)ccc(OC)c21	23µM*	i	i	-12%	-15%	u
COc1cccc(C(=O)NC(=S)Nc2ccccc2N2CCOCC2)c1	u	x	x	2%	2%	u
CC(C)CN1CCC2(CC1)CCN(C(=O)c1cc(C(F)(F)F)cc(C(F)(F)F)c1)CC2	2%	x	x	x	x	-2%
O=C(NNC(=S)Nc1ccc(Cl)cc1Cl)c1ccncc1	-17%	i	i	7%	3%	16µM*
O=c1cccc2c1c1cc[nH]c3ccc(=O)n2c31	9.2µM*	u	u	-23%	-30%	18µM*
Cc1ccc(S(=O)(=O)c2cnc(SCC(=O)Nc3cccc(Cl)c3)nc2N)cc1C	u	i	i	x	x	23µM*
COCCn1c(=O)c(C)nc2cnc(N3CCNCC3)nc21	6%	x	x	x	x	-3%
CCCOc1ccc(CCC(=O)N/N=C/c2ccncc2)cc1	26µM*	u	i	-7%	-6%	u
O=S(=O)(Cc1ccccc1)NC1c2ccccc2Oc2ccccc21	15µM*	u	i	-2%	2%	21µM*
Cc1ccc2occ(/C=N/NC(N)=S)c(=O)c2c1	u	i	i	3%	-4%	26µM*
CCOc1ccc2nc(N(CCCN(C)C)C(=O)c3ccc4c(c3)CCCC4)sc2c1	u	i	21µM*	u	18µM*	u
COc1cccc(-n2ccnc2SCC(=O)Nc2cccc(C)c2C)c1	21µM*	u	i	x	x	16µM*
CCOC(=O)c1ccc(S(=O)(=O)N2CCN(c3nc(-c4cccs4)nc4ccccc34)CC2)cc1	-20%	i	i	x	x	-22%
COc1cccc(/C=N/NC(=O)c2ccc(-n3cnnn3)cc2)c1	-4%	u	i	u	u	-17%
O=C1/C(=C/c2ccsc2)N2CCC1CC2	11%	i	i	0%	-4%	-11%
O=C(C[C@H]1CC[C@H]2[C@@H](COC[C@@H](O)CN2C(=O)c2cnccn2)O1)NCc1ccc(Oc2ccccc2)cc1	u	i	i	13%	3%	u
CCc1c(C)nc(SCC(=O)N2CCCCC2CC)[nH]c1=O (configuration not stated)	u	i	i	8%	5%	u
COc1ccc(-c2cn(-c3ccc(OC)cc3)c3[n+]2-c2ccccc2CC3)cc1	0.26µM*	i	3.7µM*	u	26µM*	0.21µM*
O=C(COc1ccccc1F)Nc1ccccc1C(=O)OCc1cc(=O)n2nc(C3CC3)sc2n1	-6%	i	i	x	x	-16%
Cc1ccc(C(C(=O)NC2CCCCC2)N(CC2CCCO2)C(=O)CCCC(=O)Nc2ccccn2)cc1 (configuration not stated)	u	i	i	-18%	2%	u
Clc1ccc(-c2c[n+](Cc3ccc(Br)cc3)c3n2CCCCC3)cc1	2.6µM*	i	u	u	u	2.6µM*
CCC(c1nc2ccccc2[nH]1)n1c(=O)c(-c2cccnc2)nc2ccccc21 (configuration not stated)	5%	i	i	-9%	0%	-27%
O=C(NNC(=S)Nc1ccccc1)c1ccc2ncccc2c1	0%	i	i	20%	12%	-24%

Screens from PubChem.
